# Out of some 2,400 compounds screened, about 180 (7.5%) were called active. Only a selection was taken, and actives are over-represented in it overall. Unmarked numbers belong to inactive results.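 Rule for the calls: active = readout below zero, meaning a drop past 3 SD under the dofetilide-free negative control mean; inactive = the rest.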
# Target: Potassium voltage-gated channel subfamily KQT member 2 (Rattus norvegicus) (UniProt O88943)
# Experiment: KCNQ2 blockade in CHO cells – cell-based, FluxOR thallium flux, counter-screen for hERG block protector project, confirmation (AID 1946)
# Conditions: FluxOR thallium flux fluorescence, at 10 µM, hits give low values, zero marks the 3-SD hit cutoff
# Chain of Potassium voltage-gated channel subfamily KQT member 2 (Rattus norvegicus) (O88943 whole entry, looked up): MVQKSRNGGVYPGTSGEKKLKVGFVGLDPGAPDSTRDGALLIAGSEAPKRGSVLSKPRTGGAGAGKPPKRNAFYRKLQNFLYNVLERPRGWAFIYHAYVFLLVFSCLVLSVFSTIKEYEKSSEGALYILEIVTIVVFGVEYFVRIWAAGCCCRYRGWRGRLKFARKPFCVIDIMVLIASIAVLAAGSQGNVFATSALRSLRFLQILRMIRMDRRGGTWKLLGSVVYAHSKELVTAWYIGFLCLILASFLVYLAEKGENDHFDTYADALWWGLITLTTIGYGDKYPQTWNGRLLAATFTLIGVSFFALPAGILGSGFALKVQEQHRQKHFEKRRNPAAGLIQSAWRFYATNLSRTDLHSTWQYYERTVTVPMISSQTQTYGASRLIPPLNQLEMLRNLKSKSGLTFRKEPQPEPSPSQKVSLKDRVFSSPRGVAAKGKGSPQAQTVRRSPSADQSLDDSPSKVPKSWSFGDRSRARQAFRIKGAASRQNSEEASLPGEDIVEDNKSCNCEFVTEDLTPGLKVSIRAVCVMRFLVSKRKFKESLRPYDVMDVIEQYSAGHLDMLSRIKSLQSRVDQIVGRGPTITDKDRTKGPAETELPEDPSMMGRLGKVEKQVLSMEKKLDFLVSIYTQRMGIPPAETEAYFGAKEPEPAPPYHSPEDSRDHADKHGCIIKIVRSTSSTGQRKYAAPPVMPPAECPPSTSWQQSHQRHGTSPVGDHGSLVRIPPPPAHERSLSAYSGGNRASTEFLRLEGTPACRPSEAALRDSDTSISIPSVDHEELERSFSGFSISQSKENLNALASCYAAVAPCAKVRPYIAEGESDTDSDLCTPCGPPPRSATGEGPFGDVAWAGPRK
row,SMILES,activity change vs negative control
1,CCCOc1ccc(C(=O)NNC(=S)NC(=O)c2ccccc2)cc1,-1.3% (active)
2,Cc1ccc(-n2nc3ccc(N)cc3n2)c(C)c1,-14.5% (active)
3,O=c1c(O)c(-c2ccc3c(c2)OCO3)oc2ccccc12,35%
4,CN(CC(=O)Nc1ccc(Cl)cc1)C(=O)c1cccc(S(=O)(=O)NCc2ccccc2)c1,-2.7% (active)
5,O=C(NC(=S)Nc1ccccc1N1CCCC1)c1ccccc1Br,-8.3% (active)
6,CCc1nnc(NC(=O)CSc2nc(-c3ccccc3)cc(-c3ccc(OC)cc3)c2C#N)s1,5.3%
7,Cc1ccc(NC(=O)CN2C(=O)S/C(=C/c3ccc(-c4cc(C(=O)O)ccc4C)o3)C2=O)cc1C,4.8%
8,CN(C)CCNc1ncnc2c1sc1nc(N3CCCC3)c3c(c12)CC(C)(C)OC3,8.8%
9,COc1cc(NC(=O)c2ccccc2)c(OC)cc1NC(=O)Cc1ccc(Br)cc1,26.8%
10,Cc1cccc(NC(=S)NC(=O)c2ccco2)c1C,77.7%
11,COc1cc2c(cc1OC)C(C)N(C(=S)NC(=O)c1ccccc1)CC2 (stereo unspecified),18.6%
12,O=C(NN1C(=O)C2C(c3ccccc3)C=CC(c3ccccc3)C2C1=O)c1cccc(Br)c1 (stereo unspecified),10.8%
13,CCCOc1ccc(C2NC(=S)NC(c3ccccc3)=C2C(=O)Nc2ccc(C)cc2)cc1OC (stereo unspecified),15.3%
14,Cc1ccc2cc(CN(CCCN(C)C)C(=S)NCc3ccccc3)c(=O)[nH]c2c1C,-0.3% (active)
15,O=C(CSc1nc2ccccc2o1)NCc1n[nH]c(=O)c2ccccc12,19.1%
16,COc1cc(/C=C/C(=O)O)ccc1OS(=O)(=O)c1cc(C)ccc1C,13.1%
17,O=C(COC(=O)C1CCC(=O)N1)Nc1cc(Cl)ccc1Cl (stereo unspecified),4.6%
18,O=C(CNC(=O)c1ccccc1)NCc1ccc(Cl)cc1,10.8%
19,O=C(CN1CCN(Cc2ccccc2)CC1)NCc1ccccc1Cl,17.7%
20,C=CCN(CC=C)C(=S)NC(=O)c1ccc(OC)cc1,31.6%
21,CC(=O)/C=C1/C(=O)Nc2ccccc21,-4.4% (active)
22,CSc1nc2c(c(=O)[nH]1)C(c1ccccc1Cl)CC(=O)N2 (stereo unspecified),1.5%
23,CCC1=NN(C(=O)c2ccc(Cl)cc2)C(O)(c2ccccc2)C1 (stereo unspecified),-0.9% (active)
24,CCOC(=O)Cc1csc(NC(=S)NC(=O)c2ccccc2C)n1,26.3%
25,CCCCn1c(N)c(C(=S)NC(=O)CC(C)(C)C)c(=O)n(C)c1=O,40.5%
26,Nc1nc2c(s1)CCc1c-2cnn1-c1ccccc1,-0.2% (active)

row,SMILES,activity change vs negative control
1,O=C(NC(=S)N1CCN(Cc2ccc3c(c2)OCO3)CC1)c1cccc(Br)c1,61%
2,COc1cccc(OC)c1OCCOCCN1CCN(C)CC1,6.8%
3,CCCOc1ccc(-c2c(C(=O)N/N=C/c3ccccc3OCC)nnn2-c2nonc2N)cc1,11.7%
4,Cc1cc(=O)oc2cc(OCC(=O)OCC(=O)NC(C)C)ccc12,12.7%
5,COc1cc(C2NC(=O)NC(C)=C2C(=O)OCC2CCCCC2)ccc1O (stereo unspecified),7.4%
6,CCOC(=O)N1CCN(c2c(-c3ccc(C)c(C)c3)c(=O)c2=O)CC1,20.5%
7,CCOc1ccc2nc(N3C(=O)/C(=C/c4ccc(Cl)cc4)NC3=S)sc2c1,6.5%
8,O=C(Nc1nnc(-c2ccc3c(c2)CCCC3)o1)C1COc2ccccc2O1 (stereo unspecified),28%
9,O=c1[nH]c2ccccc2nc1C(F)(F)C(F)F,15.2%
10,O=C(NC(=S)Nc1cc(C(F)(F)F)ccc1Cl)c1ccccc1,8.2%
11,CCc1nnc(NC(=O)COc2ccc([N+](=O)[O-])cc2)s1,15.3%
12,CC(=O)Nc1ccccc1C(=O)C(=O)Nc1ccc(Cl)cc1,5.3%
13,O=C(NC(=S)Nc1ccccc1N1CCCC1)c1ccc([N+](=O)[O-])cc1,21.1%
14,COC(=O)c1c(NS(=O)(=O)Cc2ccccc2)sc2c1CCCC2,56.6%
15,Cc1cc(N2C(=O)C(O)=C(C(=O)c3cccs3)C2c2ccccc2)no1 (stereo unspecified),-1.4% (active)
16,Cc1ccc(OCC(=O)NC(=S)Nc2ccc(Br)cn2)cc1,33.8%
17,O=C(NC(=S)N1CCCC1)c1ccc(Cl)cc1,26.1%
18,Cc1ccc(C(=O)N2CCN(c3ccccc3)CC2)cc1S(=O)(=O)N1CCCC1,29.7%
19,C=CCn1c(=S)[nH]c2scc(-c3cccs3)c2c1=O,121%
20,COc1cc(NC(=O)CCCOc2ccc(Cl)cc2Cl)c(C(=O)O)cc1OC,4.3%
21,O=C1CC(C(=O)N2CCOCC2)C2(CCCCC2)O1 (stereo unspecified),-1% (active)
22,CCOC(=O)/C(C)=N/NC(=O)c1cccc([N+](=O)[O-])c1,36.5%
23,O=C(C1CCN(S(=O)(=O)c2cc(Cl)ccc2Cl)CC1)N1CCOCC1,1.9%
24,Cc1sc2ncnc(SCC(=O)c3ccc(O)cc3O)c2c1C,24.3%
25,O=c1c2ccccc2nc(-c2ccc(Cl)c(Cl)c2)n1O,91.4%
